Measured values taken from ChEMBL document CHEMBL3988442, “University of Dundee, Small-Polar-MMV Screening Library” (2021).

What follows are compounds tested against T1, Aspartate--tRNA(Asp/Asn) ligase (Mycobacterium tuberculosis (strain ATCC 25618 / H37Rv)) (UniProt P9WFW3) (assay: Assay for Asp RNA synthetase-1 from Mycobacterium tuberculosis). Conditions: 30 µM.
T1 sequence (whole entry): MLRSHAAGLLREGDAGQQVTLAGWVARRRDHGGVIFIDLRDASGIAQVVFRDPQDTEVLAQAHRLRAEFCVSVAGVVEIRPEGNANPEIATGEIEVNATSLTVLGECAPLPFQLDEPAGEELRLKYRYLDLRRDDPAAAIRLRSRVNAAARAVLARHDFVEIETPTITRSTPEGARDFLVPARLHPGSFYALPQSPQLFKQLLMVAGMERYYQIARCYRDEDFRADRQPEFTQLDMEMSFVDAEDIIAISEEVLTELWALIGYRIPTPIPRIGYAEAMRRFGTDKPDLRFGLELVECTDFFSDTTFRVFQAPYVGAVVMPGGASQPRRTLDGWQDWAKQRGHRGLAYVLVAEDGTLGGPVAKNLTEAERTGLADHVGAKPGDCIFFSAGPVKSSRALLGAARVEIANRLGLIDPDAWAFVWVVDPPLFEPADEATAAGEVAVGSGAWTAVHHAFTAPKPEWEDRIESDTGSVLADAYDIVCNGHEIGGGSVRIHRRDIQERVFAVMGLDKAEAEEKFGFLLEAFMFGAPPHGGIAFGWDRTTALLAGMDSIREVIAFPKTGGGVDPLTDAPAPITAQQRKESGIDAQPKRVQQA
Format: functional
Parameters: scale not given: in the data most compounds retested in dose-response had high values

SMILES | Percent Effect [%]
Cc1cccnc1NC(=O)C1CCCN1Cc1ccccc1 (stereo not given) | -1.55
O=C(NC1(c2nnn(Cc3ccncc3)n2)CCCC1)c1ccccc1 | -0.678
CCS(=O)(=O)c1ccc(N2CCC(NC(=O)c3cnn(C)c3)CC2)cc1 | -0.471
CNC(=O)Cn1cc(C#N)c(=O)c2cc(Br)ccc21 | 0.0345
Cc1ccc(C2COCCN2C(=O)c2ccc(CN(C)C)cc2)o1 (stereo not given) | -1.28
O=C(O)c1csc(S(=O)(=O)N2CCCc3ccc(F)cc32)c1 | 1.9
CN(CCO)C(=O)c1coc(CN2CCN(c3ccccc3F)CC2)n1 | -3.46
Cn1cccc1C1CCCN1C(=O)NCCCn1cccn1 (stereo not given) | -1
c1cn(Cc2nnc(C3CCN(C4CCOCC4)CC3)n2C2CC2)cn1 | -3.53
O=c1oc(-c2cccs2)nn1CC(O)c1ccc(F)cc1 (stereo not given) | -0.425
CCNC(=O)NC(=O)CSC(C)c1c(F)cccc1F (stereo not given) | -1.51
CNC(=O)NC(=O)CN1CCC(c2c[nH]c3ccc(OC)cc23)CC1 | -2.54
Cc1ccc(C#N)c(N2CCC(c3nccn3CCN(C)C)CC2)n1 | -1.39
CC(C)n1ccnc1C1CCCN(c2ccnc3ccccc23)C1 (stereo not given) | -3.69
O=C1N(Cc2cccc(F)c2F)CCCC1(O)CN1CCCOCC1 (stereo not given) | -2.15
CCC(O)CNC(=O)C1(N(C)Cc2ccccc2)Cc2ccccc2C1 (stereo not given) | 2.72
O=C(NCCNS(=O)(=O)c1ccc2c(c1)CCCC2)c1ccoc1 | 8.29
O=C(NCCCn1ccnc1)N1CCCC1c1ccncc1 (stereo not given) | -2.68
Cc1cc(C)n(CC2CCCCN2CC(=O)Nc2cccnc2)n1 (stereo not given) | -0.655
CCNC(=O)c1cnc(Cc2ccc(F)cc2)s1 | -3.94

SMILES | Percent Effect [%]
CCS(=O)(=O)N1CCC(c2nnc(CN3CCOCC3)n2C)CC1 | -1.39
Cc1ccc(C(=O)N2Cc3ccccc3C2)cc1N1CCNC1=O | -0.287
Cc1ccc(C2COCCN2C(=O)c2ccc(N(C)C)cc2)o1 (stereo not given) | -0.816
O=c1oc(-c2cccs2)nn1CC(O)c1ccccc1 (stereo not given) | 1.71
Cn1ccnc1SCc1nc(C(C)(C)NC(=O)OC(C)(C)C)no1 | -0.333
COc1ncccc1C(=O)N1CCC(CNC(C)=O)CC1 | 1.83
N#Cc1ccc(C2CC(=O)Nc3c2cnn3C2CCCC2)cc1 (stereo not given) | -5.3
CCc1nc(NS(=O)(=O)c2ccc(F)cc2C)no1 | -2.08
COc1cc(C)c(CN2CCC3(CC2)C(C(=O)O)CC(=O)N3C)cc1C (stereo not given) | -0.678
COc1cc(C(=O)N(CCC#N)Cc2ccccn2)cc(OC)c1C | -3.83
Cc1cc(C)n(-c2cc(N3CCN(C(=O)C(C)(C)C)CC3)nc(C)n2)n1 | 0.747
CCN(CC1CN(Cc2ncc[nH]2)CCO1)c1cccnn1 (stereo not given) | -3.05
CC(C)CN1CCCn2nc(CNC(=O)CCN)cc2C1 | -0.839
CCNC(=O)c1ccc(N2CCCC(c3nccn3C(C)C)C2)nc1 (stereo not given) | -3.8
CCC(=O)NCc1cc(Br)ccc1OC(F)F | 0.885
CC(C)c1nccn1CCCNC(=O)c1ccc(N(C)C)nc1 | -2.17
CCCC(C)CN1CCC(n2cc(C3CCCC3)nn2)CC1 (stereo not given) | 2.26
O=C(NCc1ccncc1)N(Cc1ccccc1F)C1CC1 | -1.67
O=C1O[C@@H]2CN(Cc3cccc(F)c3)C[C@@H]2N1CCCN1CCOCC1 | 0.287
COC1CCCN(C(=O)Nc2nc(C)n(C)n2)C1 (stereo not given) | -3.53
